The text below walks through data of PubChem BioAssay (NCATS).

One experiment relates to MKL-1. Nature of the experiment: qHTS assay to identify novel small-molecules to repurpose for Merkel cell carcinoma treatment (AID 1296009). Further: nearly all actives have a fitted effect of over 60% in size. Further: potency means the concentration at half of the fitted maximal effect. As to conditions: MCC and control cell lines, CellTiter-Glo viability, 72 h; series mostly up to 46 µM. Summed up: (§1)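 CellTiter-Glo luminescence after 72 hr compound exposure at 37 degree celsius gave cell viability. Libraries NPC and MIPE were run as 8- and 11-point dose responses; RLUs normalized to DMSO (negative) and no-cell (cytotoxicity) controls.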

The subject of a further experiment is MKL-2. The description is as above. Conditions: MCC and control cell lines, CellTiter-Glo viability, 72 h; series mostly up to 46 µM. In short, it runs like this: as §1
In general terms: ATP-based viability assays read luminescence as a measure of living cells.

The test system of a further experiment is NIH3T3. The experiment is described as above. Conditions: MCC and control cell lines, CellTiter-Glo viability, 72 h; at 44.8 µM (top of the series) unless noted. Summed up:
as §1

The test system of a further experiment is UISO. Described as above. As to conditions: MCC and control cell lines, CellTiter-Glo viability, 72 h; series mostly up to 46 µM. Summed up: as §1
Another experiment deals with WaGa. The description is as above. As to conditions: MCC and control cell lines, CellTiter-Glo viability, 72 h; series mostly up to 46 µM. Summed up: as §1
A further experiment has as its system C33A. As to the kind of experiment: Primary qHTS to identify gynecologic anti-cancer compounds using libraries of approved drugs and bioactive compounds (AID 1345084). Further: nearly all actives have a fitted effect of over 55% in size. Further: potency means the concentration at half of the fitted maximal effect. Conditions: Gynecologic cancer cell panel viability, ATPlite luminescence, 48 h; series mostly up to 57.5 µM. Summed up:
(§2)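 Measured: luminescence after ATPlite addition (15 min, RT). Exposure: 48 h, 37 C, 5% CO2.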
A general note: qHTS replaces the single test concentration by a dilution series.

In another experiment the test system is CASKI. The description is as above. As to conditions: Gynecologic cancer cell panel viability, ATPlite luminescence, 48 h; series mostly up to 57.5 µM. In short, it runs like this: as §2
The test system of the next experiment is Es-2. Described as above. As to conditions: Gynecologic cancer cell panel viability, ATPlite luminescence, 48 h; series mostly up to 57.5 µM. In short, it runs like this:
as §2

Another experiment deals with HeLa. Described as above. Conditions: Gynecologic cancer cell panel viability, ATPlite luminescence, 48 h; series mostly up to 57.5 µM. In short, it runs like this: as §2
Another experiment has as its system Hek293T. The experiment is described as above. As to conditions: Gynecologic cancer cell panel viability, ATPlite luminescence, 48 h, control line for the selectivity index; series mostly up to 57.5 µM. Summed up: as §2
Another experiment deals with JEG-3. The experiment is described as above. Conditions: Gynecologic cancer cell panel viability, ATPlite luminescence, 48 h; series mostly up to 57.5 µM. Summed up: as §2
Another experiment relates to OV90. Described as above. Conditions: Gynecologic cancer cell panel viability, ATPlite luminescence, 48 h; series mostly up to 57.5 µM. Summed up:
as §2

The test system of another experiment is PA-1. The description is as above. Conditions: Gynecologic cancer cell panel viability, ATPlite luminescence, 48 h; series mostly up to 57.5 µM. Summed up: as §2
A further experiment deals with SKOV3. Described as above. As to conditions: Gynecologic cancer cell panel viability, ATPlite luminescence, 48 h; series mostly up to 57.5 µM. In short, it runs like this:
as §2

The next experiment relates to Tov-21-G. Described as above. As to conditions: Gynecologic cancer cell panel viability, ATPlite luminescence, 48 h; series mostly up to 57.5 µM. Summed up:
as §2

For a further experiment, the system named is Tov112D. The description is as above. Conditions: Gynecologic cancer cell panel viability, ATPlite luminescence, 48 h; series mostly up to 57.5 µM. In short, it runs like this:
as §2

Experiment [1] is described as follows: Drug repurposing screens with cells derived from glioblastoma tumor samples (AID 1345199). Further: nearly all actives have a fitted effect of over 40% in size. As to conditions: GBM patient neurospheres viability, ATP luminescence, 48 h. Summed up:
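Primary testing used CD133+ neurospheres from four GBM patients, seven concentrations, 48 h exposure and ATP-based viability; confirmation added three slower-growing patient lines.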

Experiment [2] can be described thus: qHTS assay to identify inhibitors of the type 1 interferon - major histocompatibility complex class I in skeletal muscle: Counter screen cell viability and HiBit confirmation (AID 1347412). Further: nearly all actives have a fitted effect of over 60% in size. Further: potency means the concentration at half of the fitted maximal effect. Conditions: iHSKM muscle cells + IFN-b, HiBiT or CellTiter-Glo, 24 h. In short, it runs like this: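 Myoblasts (C25cl48, HLA-B HiBiT) seeded in medium without dexamethasone, IFN-b 4 ng/ml added except unstimulated columns; 1 hr later compounds pinned (12-pt 1:3, top 46 uM final). Incubated 24 hrs, lysed 10 min, luminescence measured.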

Another experiment deals with CAOV3. As to the kind of experiment: Primary qHTS to identify gynecologic anti-cancer compounds using libraries of approved drugs and bioactive compounds (AID 1345084). Further: nearly all actives have a fitted effect of over 55% in size. Further: potency means the concentration at half of the fitted maximal effect. As to conditions: Gynecologic cancer cell panel viability, ATPlite luminescence, 48 h; series mostly up to 57.5 µM. In short, it runs like this:
as §2

Where [3] appears, read: at 45.9 µM (top of the series), tumour line B.
Setting [4] is: at 45.9 µM (top of the series), tumour line D.
Where [5] appears, read: at 46 µM (top of the series), tumour line A.
Where [6] appears, read: at 46.1 µM (top of the series), tumour line C.

Structures are written as SMILES. Several values for one entry are separate records, joined by “and”; a condition that tells them apart may be missing. Equal entries are not always repeated. Inconclusive results are not listed. A number with no mark means an inactive call. Activity calls are given as the source filed them. The call rests on the fitted dose curve; in most records, active means well fitted curve in the direction sought with a large enough effect; inconclusive means small, poorly fitted or top-dose-only effect, or another doubt; inactive means no such curve, though single readings can be large; an effect the other way counts as inactive or inconclusive.
On the % scale 0 is the no-effect control and ±100 the full control effect.

`OC[C@@H](O)[C@H](O)[C@H](O)[C@@H](O)CO`: the Potency result with MKL-1, in the experiment with MKL-2, in the experiment with UISO, with WaGa, in the experiment with C33A and in the experiment on CASKI was “inactive” throughout. For the same compound, the Potency result in the experiment on Es-2, in the experiment with HeLa, in the experiment on Hek293T, in the experiment with JEG-3, in the experiment on OV90 and with PA-1 was “inactive” each time. Besides, the Potency entry with SKOV3, in the experiment with Tov-21-G and with Tov112D was “inactive” each time. Besides, the outcome in the experiment with NIH3T3 was inactive. In addition, the activity, negative = cell killing in experiment [1] (setting [3]) is 0.357% and -12%; in experiment [1] (setting [4]), -2.85% and -9.13%; in experiment [1] (setting [5]), -13.7% and -24.1%; in experiment [1] (setting [6]), -4.39% and -14.9%.
For the compound `O=C1NC(=O)C(=Cc2ccc3c(c2)OC(F)(F)O3)S1`, the Potency result with MKL-1, with MKL-2 and in the experiment with UISO was “inactive” each time.
On to `C[C@]12CC[C@@H]3c4ccc(O)cc4C[C@@H](CCCCCCCCCS(=O)CCCC(F)(F)C(F)(F)F)[C@H]3[C@H]1CC[C@H]2O` (stereo not given in full), for which the Potency result in the experiment with MKL-1, in the experiment on MKL-2 and in the experiment on WaGa was “inactive” in each case. In addition, the result with NIH3T3 was inactive.
Consider `O=C(O)c1ccccc1C(=O)Nc1ccc(-c2ccccc2)cc1`, for which the Potency result in the experiment with MKL-1, with MKL-2, with UISO, with WaGa and in the experiment with C33A was “inactive” each time. Besides, the compound was called inactive in the experiment on NIH3T3. In addition, the figures for the Potency (in the experiment with SKOV3; in experiment [2] (HiBiT)) were 25.1 µM (active) and 14 µM (active), respectively. Also, the activity change, negative = inhibition in [2] (Viability, at 45.9 µM (top of the series)) is -4.23%.
Consider `OC[C@H]1O[C@@H](Oc2cc(O)cc(C=Cc3ccc(O)cc3)c2)[C@H](O)[C@@H](O)[C@H]1O`, for which the Potency entry with MKL-1, with MKL-2, with UISO and with WaGa was “inactive” each time.
As for `Cc1[nH]c(C=C2C(=O)Nc3ccc(S(=O)(=O)Cc4c(Cl)cccc4Cl)cc32)c(C)c1C(=O)N1CCC[C@H]1CN1CCCC1`, the Potency in the experiment on MKL-1 is 18.7 µM (active); in the experiment with MKL-2, 3.72 µM (active). In addition, in the experiment with UISO, the Potency result was “inactive”.
Take `CC(=O)N[C@@H](CS)C(=O)O`: the Potency result in the experiment on MKL-1, with MKL-2, with UISO, in the experiment on WaGa, with C33A and in the experiment on CASKI was “inactive” in each case. Further, the Potency entry in the experiment with Es-2, in the experiment on HeLa, in the experiment with Hek293T, with JEG-3, in the experiment with OV90 and with PA-1 was “inactive” each time. The Potency entry in the experiment on SKOV3, with Tov-21-G and in the experiment with Tov112D was “inactive” each time. For the same compound, the compound was classed as inactive in the experiment on NIH3T3. Further, the activity, negative = cell killing is -7.88% in [1] (setting [3]), -1.21% in [1] (setting [4]), -28.2% in experiment [1] (setting [5]) and -14.2% in experiment [1] (setting [6]).
For `O=C1NCC2(CCN(CCc3ccccc3)CC2)O1`, the Potency entry in the experiment with MKL-1, in the experiment on MKL-2, in the experiment on UISO, in the experiment on WaGa, in the experiment with C33A and with CASKI was “inactive” in each case. The Potency result in the experiment on Es-2, in the experiment with HeLa, with Hek293T, in the experiment on JEG-3, in the experiment with OV90 and in the experiment on PA-1 was “inactive” in each case. Further, the Potency entry in the experiment on SKOV3, with Tov-21-G and in the experiment on Tov112D was “inactive” throughout. Also, the outcome in the experiment with NIH3T3 was inactive. Further, the values for the activity, negative = cell killing in experiment [1] (setting [3]), in [1] (setting [4]) and in experiment [1] (setting [6]) were -4.5%, -9.33% and -12.7%, respectively.
As to `CC(C)C(C)C=CC(C)C1CCC2C3=CC=C4CC(O)CCC4(C)C3CCC21C` (stereo not given), the Potency entry in the experiment with MKL-1, in the experiment with MKL-2, in the experiment with UISO and with WaGa was “inactive” in each case.
In the case of `O=C1Nc2ccc(Cl)cc2C(C#CC2CC2)(C(F)(F)F)O1` (stereo not given), the Potency entry in the experiment on MKL-1, with MKL-2, in the experiment with UISO and in the experiment on WaGa was “inactive” throughout.
As to `C[C@@H]1CCN(C(=O)CC#N)C[C@H]1N(C)c1ncnc2[nH]ccc12`, the Potency entry in the experiment with MKL-1, in the experiment with MKL-2, in the experiment with UISO and in the experiment on WaGa was “inactive” each time.
Regarding `N#Cc1ccc(NC(=O)Nc2ccccc2Br)c2n[nH]nc12`, the Potency entry in the experiment with MKL-1, with MKL-2, in the experiment on UISO and with WaGa was “inactive” each time.
As to `Nc1ncnc2ccccc12`, the Potency entry in the experiment on MKL-1, with MKL-2, with UISO and in the experiment with WaGa was “inactive” each time.
Consider `O=C(NCCN1CCOCC1)c1ccc(Cl)cc1`, for which the Potency entry in the experiment with MKL-1, in the experiment on MKL-2, with UISO, with WaGa, with C33A and with CAOV3 was “inactive” in each case. For the same compound, the Potency result in the experiment on CASKI, in the experiment with Es-2, in the experiment with HeLa, with Hek293T, in the experiment with JEG-3 and with OV90 was “inactive” each time. For the same compound, the Potency entry in the experiment on PA-1, in the experiment with SKOV3, in the experiment with Tov-21-G and in the experiment on Tov112D was “inactive” each time. For the same compound, the activity, negative = cell killing in experiment [1] (setting [3]) was -9.41% and -9.63%; in experiment [1] (setting [4]), -2.14% and -10.5%; in [1] (setting [6]), -17.8% and -11.9%.
`O=C1C[C@@H](c2ccc(O)cc2)Oc2cc(O)cc(O)c21`: the Potency entry in the experiment with MKL-1, in the experiment on MKL-2, with UISO and with WaGa was “inactive” each time.
Turning to `O=C(N[C@@H](c1ccccc1)[C@@H]1CCCCN1)c1cccc(C(F)(F)F)c1Cl`, the Potency entry with MKL-1, in the experiment on MKL-2, in the experiment with UISO and in the experiment with WaGa was “inactive” in each case.
Consider `O=c1cc(N2CCOCC2)oc2c(-c3cccc4c3sc3ccccc34)cccc12`, for which the Potency result in the experiment with MKL-1, with MKL-2, in the experiment on UISO and in the experiment with WaGa was “inactive” each time.
On to `Nc1ncnc2c1ncn2[C@@H]1O[C@@H](CO)[C@H](O)[C@H]1O`, for which the Potency entry in the experiment with MKL-1, with MKL-2, in the experiment with UISO and in the experiment on WaGa was “inactive” throughout.
As to `O=C(Nc1c(Cl)cncc1Cl)c1ccc(OC(F)F)c(OCC2CC2)c1`, the Potency result in the experiment with MKL-1, with MKL-2, with UISO and in the experiment on WaGa was “inactive” throughout.
As to `COc1ccc(-c2coc3cc(O)ccc3c2=O)cc1`, the Potency entry in the experiment on MKL-1, in the experiment with MKL-2, in the experiment on UISO and with WaGa was “inactive” each time.
For `CCN(CC)CCOC(=O)c1ccc(N)cc1`, the Potency entry with MKL-1, with MKL-2, in the experiment on UISO, in the experiment on WaGa, in the experiment with C33A and with CAOV3 was “inactive” in each case. For the same compound, the Potency entry in the experiment on CASKI, with Es-2, with HeLa, in the experiment with Hek293T, with JEG-3 and in the experiment on OV90 was “inactive” each time. The Potency entry in the experiment with PA-1, with SKOV3, in the experiment on Tov-21-G and in the experiment with Tov112D was “inactive” in each case. The activity, negative = cell killing was 5.7% in [1] (at 20 µM (top of the series), tumour line C); -3.94% in experiment [1] (at 21.2 µM (top of the series), tumour line B); 2% in experiment [1] (at 21.2 µM (top of the series), tumour line D); -17.4% in experiment [1] (at 21.3 µM (top of the series), tumour line A).
